# Source: PubChem BioAssay (NCATS)
# Inconclusive results are not listed. Values without a mark were called inactive. Calls of active or inactive are those of the source. Calls follow the shape of the dose curve; as a rule, active = well fitted inhibition curve with a large enough effect; inconclusive = small, poorly fitted or top-dose-only effect; inactive = flat fitted curve, though single readings scatter.
# Test system: Zika virus NS2B-NS3 protease
# Assay: Primary screen GU AMC qHTS for Zika virus inhibitors (AID 1347154); also: nearly all actives have a fitted effect of over 70% in size;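 as to activity change, negative = inhibition: 0% = no-inhibitor control and -100% = no-enzyme control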
# Settings: Zika NS2B-NS3 unlinked protease, AMC fluorogenic substrate; series mostly up to 54.1 µM; activity change, negative = inhibition: at the top concentration
# How it was run: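 Unlinked Zika NS2B hydrophilic domain–NS3 protease complex at 25 nM in 10 mM Tris-HCl pH 8.0, 0.01% Tween 20, with an AMC peptide substrate. Fluorescence change (340/450 nm) over 15 min at room temperature, normalized to controls, fitted to 4-parameter Hill.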
# Potency is read from the fitted curve at half-maximal effect.
Structure (SMILES),"activity change, negative = inhibition",Potency
Cc1ccc(O)c(C(CCN(C(C)C)C(C)C)c2ccccc2)c1 (stereo unspecified),6.1%,
C[C@]12C=CC(=O)N[C@@H]1CC[C@H]1[C@H]3CC[C@@H](C(=O)Nc4cc(C(F)(F)F)ccc4C(F)(F)F)[C@@]3(C)CC[C@@H]12,-4.03%,
CCCCCCCCCCCCCCCC(=O)OC[C@@H](NC(=O)C(Cl)Cl)[C@H](O)c1ccc([N+](=O)[O-])cc1,-8.72%,
O=C(Nc1ccc(Oc2ccnc3[nH]ccc23)c(F)c1)c1cccn(-c2ccc(F)cc2)c1=O,8.21%,
CC(C)(O)[C@H]1CC[C@@](C)([C@H]2[C@@H](O)C[C@@]3(C)[C@@H]4C[C@H](O[C@@H]5O[C@H](CO)[C@@H](O)[C@H](O)[C@@H]5O)[C@H]5C(C)(C)[C@@H](O[C@@H]6OC[C@@H](O)[C@H](O)[C@@H]6O)CC[C@@]56C[C@@]46CC[C@]23C)O1,-13.9%,
CC(C)OC(=O)[C@H](C)N[P@](=O)(OC[C@H]1O[C@@H](n2ccc(=O)[nH]c2=O)[C@](C)(F)[C@H]1O)Oc1ccccc1,10.5%,
C[C@]12CCC(=O)C=C1[C@@H]1CC1[C@H]1[C@H]3[C@@H]4C[C@H]4[C@@]4(CCC(=O)O4)[C@@]3(C)CC[C@H]12 (stereo partly specified),0.549%,
O=c1[nH]c(=O)n([C@H]2C[C@@H](O)[C@@H](CO)O2)cc1C=CBr,-0.424%,
NC(=O)c1ncn([C@@H]2O[C@H](CO)[C@@H](O)[C@@H]2O)c1N,-12%,
N[C@H]1CN(c2c(F)cc3c(=O)c(C(=O)O)cn(C4C[C@@H]4F)c3c2Cl)CC12CC2 (stereo partly specified),-12.5%,
N#CC(=C(N)Sc1ccc(N)cc1)c1ccccc1C(F)(F)F,-2.86%,
CC1=C(C(=O)Nc2cc3cn[nH]c3cc2F)C(c2ccc(Cl)cc2F)N=C(c2ccnc(Cl)c2)N1 (stereo unspecified),6.51%,
CC(=CC(=O)Nc1ccccc1C(=O)O)c1ccc2ccccc2c1,-21.2%,
O=C(CCCCCCC(=O)Nc1cccnc1)NO,0.587%,
CCn1c(=O)c2c(nc(C=Cc3ccc(OC)c(OC)c3)n2C)n(CC)c1=O,-2.68%,
C[C@@H]1C(=O)O[C@H]2CC34[C@H]5C[C@@H](C(C)(C)C)C36[C@H](OC(=O)[C@@H]6O)O[C@@]4(C(=O)O5)[C@]21O (stereo partly specified),16.7%,
NC[C@H]1O[C@H](O[C@H]2[C@@H](O)[C@@H](O[C@H]3O[C@H](CO)[C@@H](O)[C@H](N)[C@@H]3O)[C@H](N)C[C@@H]2N)[C@H](N)C[C@H]1O,13.5%,
CON=C(C(=O)N[C@@H]1C(=O)N2C(C(=O)O)=C(Cn3ccc(=N)n3CCO)CS[C@H]12)c1csc(N)n1,-1.01%,

Structure (SMILES),"activity change, negative = inhibition",Potency
C[C@@H]1[C@H](C)CC[C@]2(C(=O)O)CC[C@]3(C)C(=CC[C@@H]4[C@@]5(C)C[C@@H](O)[C@H](O)[C@@](C)(CO)[C@H]5CC[C@]43C)[C@@H]12,3.19%,
CN(C)CC(=O)N1CCC(c2ccc(NC(=O)c3ncc(C#N)[nH]3)c(C3=CCCCC3)c2)CC1,3.53%,
C[C@H](NC(=O)C(C#N)=Cc1cccc(Br)n1)c1ccccc1,5.08%,
CC(C)(O)CC[C@@H](O)[C@](C)(O)[C@H]1CC[C@@]2(O)C3=CC(=O)[C@@H]4C[C@@H](O)[C@@H](O)C[C@]4(C)[C@@H]3CC[C@]12C,2.63%,
CC1(C)[C@H](O[C@H]2O[C@H](C(=O)O)[C@@H](O)[C@H](O)[C@H]2O[C@@H]2O[C@H](C(=O)O)[C@@H](O)[C@H](O)[C@H]2O)CC[C@@]2(C)[C@H]1CC[C@]1(C)[C@H]2C(=O)C=C2[C@H]3C[C@@](C)(C(=O)O)CC[C@]3(C)CC[C@]21C,9.9%,
Oc1cc2c(cc1O)C1c3ccc(O)c(O)c3OCC1(O)C2 (stereo unspecified),,24.1 µM (active)
CCN1CCN(C(=O)N[C@H](C(=O)N[C@@H]2C(=O)N3C(C(=O)O)=C(CSc4nnnn4C)CS[C@@H]23)c2ccc(O)cc2)C(=O)C1=O,13.2% [at 16.4 µM],
NC(=O)c1cccc(-c2cccc(OC(=O)NC3CCCCC3)c2)c1,6.33%,
N#Cc1cc(NC(=O)Nc2nnc(-c3ccncc3)s2)ccc1-c1cn[nH]c1,-8.5%,
Nc1ccn(C2CO[C@H](CO)O2)c(=O)n1 (stereo partly specified),-3.39%,
O=c1[nH]c(=O)n([C@H]2C[C@@H](O)[C@@H](CO)O2)cc1F,6.03%,
Nc1ccn(C[C@@H](CO)OCP(=O)(O)O)c(=O)n1,8.48% [at 25.8 µM],
Cc1onc(-c2ccccc2)c1C(=O)N[C@@H]1C(=O)N2[C@@H](C(=O)O)C(C)(C)S[C@@H]12,-9.5%,
COc1cc(C(=O)NC2CCN(C)CC2)ccc1Nc1ncc2c(n1)N(C1CCCC1)CCC(=O)N2C(C)C,-0.39%,
C=C1C(=O)O[C@H]2[C@@H]1CCC(C)=CCC[C@@]1(C)O[C@@H]21,7.99%,
COc1cc(CCc2cc(NC(=O)c3ccc(N4C[C@@H](C)N[C@@H](C)C4)cc3)n[nH]2)cc(OC)c1,18%,
O=c1c(O)c(-c2ccc(O)c(O)c2)oc2cc(O)ccc12,,17.1 µM (active)
O=c1ccn([C@@H]2O[C@H](CO)[C@H](O)[C@@H]2F)c(=O)[nH]1,4.16%,
